The text below walks through data of PubChem BioAssay AID2125 (NMMLSC, 2009).

In the test the test system is YE3959. In words: growth inhibition of S. cerevisiae strain panel, profiling panel, 26S proteasome disassembly project, secondary panel, OD600 (AID 2125). Conditions: growth OD600, 6-8 h, at 100 µM, stronger effect = lower value.

Values without a mark were called inactive.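 The calls were made as follows: active = combined score above 50, rising as EC50 falls below 10 µM and growth at top dose drops; inactive = the rest.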 Peptide text beside a SMILES is read from it. * marks the point of attachment. Cbz = O=C(OCc1ccccc1)*

As for `CC(C)C[C@@H](C=O)NC(=O)[C@H](CC(C)C)NC(=O)[C@H](CC(C)C)NC(=O)OCc1ccccc1` (Cbz-Leu-Leu-Leu-aldehyde), the percent response (growth) is 52.8%.
In the case of `CC(=O)N1C(=O)C(=C2C=C(C)OC(C)=C2)c2ccccc21`, the percent response (growth) was 60.8%.
